Results taken from PubChem BioAssay.
For some of these results: Entries with a potency or affinity are not part of this list. Activity calls are given as the source filed them.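 Rule for the calls, unless noted: active = earlier screen potentiator hit that boosts the TRPC4 ion channel at some dose, with a dose response; inactive = no potentiation, no dose response, or not a prior hit.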

How the values were obtained:
[1] = tested on: TRPC4 beta (transient receptor potential cation channel C4), mouse; assay: TRPC4 cation channel opening, retest – cell-based, Fluo4 calcium, HEK293 TRPC4beta/mu-opioid, duplicates, 10 µM, confirmation (AID 2426;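 active = fluorescence ratio normalized to control raised more than 50% in primary screen plus both repeat runs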); conditions: Fluo4 calcium fluorescence, at 10 µM; stronger effect = higher value
[2] = tested on: transient receptor potential cation channel C4 beta (TRPC4), mouse; assay: TRPC4 cation channel opening, second retest – cell-based, second round, Fluo4, HEK293 TRPC4beta/mu-opioid, 1 µM, confirmation (AID 2461;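 active = primary screen active and over 50% activation in each of two duplicate runs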); conditions: Fluo4 calcium fluorescence, at 1 µM; stronger effect = higher value
[3] = tested on: TRPC4 (transient receptor potential cation channel C4 beta), mouse; assay: potentiation of DAMGO EC20 TRPC4 response – cell-based, second round, Fluo-4, HEK293 TRPC4beta/mu-opioid, 1 µM, confirmation (AID 2554;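 active = primary screen hit whose fluorescence ratio, in both repeats, exceeds the weak agonist control mean by 3 SD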); conditions: DAMGO EC20, Fluo-4 calcium flux, at 1 µM; stronger effect = higher value
[4] = tested on: TRPC4 beta (transient receptor potential cation channel C4), mouse; assay: potentiation of DAMGO EC20 TRPC4 response – cell-based, Fluo-4, HEK293 TRPC4beta/mu-opioid, confirmation (AID 2555;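 active = primary screen hit whose calcium fluorescence ratio, in both repeats, exceeds the weak agonist control mean by 3 SD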); conditions: DAMGO EC20, Fluo-4 calcium flux, at 10 µM; stronger effect = higher value
[5] = biological target: Short transient receptor potential channel 4 (Mus musculus) (UniProt Q9QUQ5); assay: blockers of DAMGO-evoked TRPC4 calcium flux – cell-based, Fluo4, HEK293 TRPC4beta/mu-opioid, confirmation (AID 2636;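 active = calcium signal cut by more than 3 SD below the full-agonist control yet still positive, in both repeats and the earlier primary screen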); conditions: at 10 µM; stronger effect = higher value
[6] = biological target: Short transient receptor potential channel 4 (Mus musculus) (UniProt Q9QUQ5); assay: blockers of DAMGO-evoked TRPC4 calcium flux – cell-based, second round, Fluo4, HEK293 TRPC4beta/mu-opioid, 1 µM, confirmation (AID 2637;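 active = calcium signal ratio cut to more than 3 SD under the fully stimulated control mean yet still positive, in both repeats and the primary screen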;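 for inhibition: percent of integrated ratio relative to wells lacking test compound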); conditions: at 1 µM; stronger effect = higher value
[7] = biological target: Short transient receptor potential channel 4 (Mus musculus) (UniProt Q9QUQ5); assay: calcium entry via TRPC4 opening agents – cell-based, HEK293 TRPC4/mu-opioid, Fluo-4 calcium, dose response (AID 434937;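 active = primary screen activator hit with a dose response curve and TRPC4 channel activation at any tested dose; inactive = no activation, no dose response, or not a primary hit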)
[8] = biological target: Short transient receptor potential channel 4 (Mus musculus) (UniProt Q9QUQ5); assay: potentiation of DAMGO-evoked TRPC4 calcium signal – cell-based, HEK293 TRPC4/mu-opioid, Fluo-4 calcium, EC20 DAMGO, dose response (AID 434941);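 note: calcium entry triggered by an EC20 dose of DAMGO at the co-expressed mu-opioid receptor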
[9] = biological target: Short transient receptor potential channel 6 (Mus musculus) (UniProt Q61143); assay: TRPC6 blockade by TRPC4 inhibitor hits – cell-based, HEK293, membrane potential dye, duplicate, selectivity assay for TRPC4 inhibitor project, confirmation (AID 434948;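 active = active in primary screen and both duplicates, each dropping signal beyond three positive-control SD with fluorescence still positive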); conditions: HEK293 TRPC6, membrane potential dye fluorescence, at 10 µM, stimulated with maximal-effect acetylcholine; stronger effect = higher value
[10] = biological target: Short transient receptor potential channel 6 (Mus musculus) (UniProt Q61143); assay: TRPC6 opening by TRPC4 activator hits – cell-based, HEK293, membrane potential dye, duplicate, selectivity assay for TRPC4 activator project, confirmation (AID 434950;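 active = membrane potential signal rise above negative control mean plus 3 SD in both duplicates, also active in the earlier TRPC4 screen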); conditions: HEK293 TRPC6, membrane potential fluorescence, at 10 µM; activation: stronger effect = higher value; outcome: activation
[11] = biological target: Short transient receptor potential channel 6 (Mus musculus) (UniProt Q61143); assay: positive modulators of mouse TRPC6 channel – HEK293 cells, membrane potential dye, duplicate, selectivity assay for TRPC4 potentiator project, confirmation (AID 434952;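 active = compound raising the membrane signal above positive-control mean plus 3 SD in both repeats, and a primary screen hit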); conditions: HEK293 TRPC6, membrane potential dye fluorescence, at 10 µM, maximal acetylcholine added after compound; stronger effect = higher value
[12] = biological target: Short transient receptor potential channel 4 (Mus musculus) (UniProt Q9QUQ5); assay: calcium flux activators in TRPC4/5HT1a cells, counter-screen for TRPC4 activator project, cell-based, second counter screen, HEK293 TRPC4/5HT1a, Fluo-4 (AID 434977;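 active = calcium signal rise above buffer-control mean plus 5 SD in both duplicates, and also a hit in the primary screen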); conditions: Fluo-4 calcium flux, at 10 µM; stronger effect = higher value
[13] = serotonin-gated TRPC4 signal block – cell-based, second counter screen, HEK293 TRPC4/5HT1a, Fluo-4, counter-screen for TRPC4 inhibitor project, confirmation (AID 434978;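 active = primary screen active whose calcium signal fell more than 3 SD beyond the full-serotonin control mean in both duplicate plates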;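 for outcome: serotonin given first at submaximal then at maximal dose after compound preincubation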); conditions: Fluo-4 calcium flux, at 10 µM, serotonin added to trigger calcium flux; stronger effect = higher value
[14] = tested on: TRPC4 (mouse), co-expressed with 5HT1a in HEK293; assay: enhancement of serotonin-evoked TRPC4 response – cell-based, second counter screen, HEK293 TRPC4/5HT1a, Fluo-4, counter-screen for TRPC4 potentiator project, confirmation (AID 434979;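 active = signal rise over 3 SD above mean of control wells given weak agonist, in both repeats and first screen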); conditions: Fluo-4 calcium flux, at 10 µM, serotonin added at its EC20 dose; stronger effect = higher value
[15] = nonspecific calcium rise without TRPC4 – cell-based, HEK293 mu-opioid receptor line, counter-screen for TRPC4 activator project, confirmation (AID 449723;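 active = hit in primary screen, with calcium signal over 5 SD above buffer well mean in both duplicates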;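 note: counter screen cells carry the mu-opioid receptor alone and lack TRPC4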); conditions: HEK293 mu-opioid cells, Fluo-4 calcium fluorescence, at 10 µM; stronger effect = higher value
[16] = nonspecific potentiation of DAMGO calcium response – cell-based, HEK293 mu-opioid receptor line, counter-screen for TRPC4 allosteric potentiator project, confirmation (AID 449724;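 active = calcium signal rise more than 3 SD above the low-dose agonist control mean, in both duplicate plates and the primary screen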); conditions: HEK293 mu-opioid receptor cells, Fluo-4 calcium flux, at 10 µM, compound added before EC20 DAMGO stimulus; stronger effect = higher value

Sequence of Short transient receptor potential channel 4 (Mus musculus) (Q9QUQ5 whole entry, looked up): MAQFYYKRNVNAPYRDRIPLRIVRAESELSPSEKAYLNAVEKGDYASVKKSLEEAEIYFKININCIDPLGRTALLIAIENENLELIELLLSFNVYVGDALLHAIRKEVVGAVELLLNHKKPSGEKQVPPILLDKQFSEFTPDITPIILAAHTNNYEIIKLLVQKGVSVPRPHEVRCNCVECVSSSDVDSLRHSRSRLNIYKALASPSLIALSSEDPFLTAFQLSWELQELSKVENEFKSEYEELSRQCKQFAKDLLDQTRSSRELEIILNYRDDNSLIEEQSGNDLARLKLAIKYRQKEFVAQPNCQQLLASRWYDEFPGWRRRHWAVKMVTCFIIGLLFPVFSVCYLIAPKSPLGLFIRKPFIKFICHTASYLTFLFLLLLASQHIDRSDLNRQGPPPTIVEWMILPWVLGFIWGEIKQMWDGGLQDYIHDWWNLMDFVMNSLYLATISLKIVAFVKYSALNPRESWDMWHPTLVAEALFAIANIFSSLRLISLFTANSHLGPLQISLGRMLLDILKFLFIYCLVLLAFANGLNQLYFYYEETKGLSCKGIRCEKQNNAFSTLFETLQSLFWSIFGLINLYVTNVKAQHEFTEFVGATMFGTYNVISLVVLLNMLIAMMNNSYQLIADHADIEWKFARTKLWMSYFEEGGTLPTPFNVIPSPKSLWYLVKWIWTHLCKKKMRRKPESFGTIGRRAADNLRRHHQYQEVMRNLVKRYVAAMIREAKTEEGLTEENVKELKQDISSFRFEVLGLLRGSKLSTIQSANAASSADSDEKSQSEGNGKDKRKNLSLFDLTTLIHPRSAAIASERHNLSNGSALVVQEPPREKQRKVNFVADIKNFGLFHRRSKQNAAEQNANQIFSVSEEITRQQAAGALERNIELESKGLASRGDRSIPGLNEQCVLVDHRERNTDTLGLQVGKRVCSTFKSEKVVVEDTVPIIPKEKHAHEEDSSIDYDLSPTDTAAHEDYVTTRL
Sequence of Short transient receptor potential channel 6 (Mus musculus) (Q61143 whole entry, looked up): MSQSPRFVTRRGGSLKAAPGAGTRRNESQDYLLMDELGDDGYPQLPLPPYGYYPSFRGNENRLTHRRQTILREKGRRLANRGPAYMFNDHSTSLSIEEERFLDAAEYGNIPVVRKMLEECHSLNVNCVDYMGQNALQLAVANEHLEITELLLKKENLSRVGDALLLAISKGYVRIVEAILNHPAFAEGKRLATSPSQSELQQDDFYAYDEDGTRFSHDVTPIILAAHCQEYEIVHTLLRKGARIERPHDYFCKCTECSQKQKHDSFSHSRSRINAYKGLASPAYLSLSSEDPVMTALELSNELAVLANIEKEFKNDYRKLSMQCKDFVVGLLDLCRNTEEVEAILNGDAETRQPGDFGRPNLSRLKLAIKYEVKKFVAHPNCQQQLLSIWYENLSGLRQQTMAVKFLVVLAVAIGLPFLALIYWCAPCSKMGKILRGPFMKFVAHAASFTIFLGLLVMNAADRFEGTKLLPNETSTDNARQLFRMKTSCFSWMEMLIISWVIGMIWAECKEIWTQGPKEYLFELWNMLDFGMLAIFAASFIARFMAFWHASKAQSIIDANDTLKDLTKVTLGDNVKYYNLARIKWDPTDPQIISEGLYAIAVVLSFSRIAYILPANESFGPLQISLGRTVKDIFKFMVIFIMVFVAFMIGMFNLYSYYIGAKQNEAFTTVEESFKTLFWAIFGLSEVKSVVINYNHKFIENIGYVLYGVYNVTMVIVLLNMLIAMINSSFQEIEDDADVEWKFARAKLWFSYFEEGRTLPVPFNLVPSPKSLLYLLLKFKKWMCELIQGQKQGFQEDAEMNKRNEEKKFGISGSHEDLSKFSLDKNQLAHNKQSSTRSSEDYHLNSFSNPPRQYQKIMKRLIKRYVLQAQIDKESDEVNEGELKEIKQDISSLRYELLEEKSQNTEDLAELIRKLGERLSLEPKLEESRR

Structure (SMILES)	outcome [1]	outcome [2]	outcome [3]	outcome [4]	inhibition [5]	inhibition [6]	outcome [7]	outcome [8]	outcome [9]	outcome [10]	outcome [11]	outcome [12]	outcome [13]	outcome [14]	outcome [15]	outcome [16]	inhibition [13]	outcome [5]	outcome [6]	inhibition [9]
Cc1ccn2c(CNCCCn3cccn3)c(C(=O)N3CCCCCC3)nc2c1	inactive	inactive	inactive	inactive	78% (active)	47% (active)	inactive	inactive	inactive	inactive	inactive	inactive	inactive	inactive	inactive	inactive	–	–	–	–
CC(C)=CCCC(C)CN1CCC(n2nccc2NC(=O)C2CCCC2)CC1 (stereo unspecified)	inactive	inactive	inactive	inactive	99% (active)	63% (active)	inactive	inactive	inactive	inactive	inactive	inactive	–	inactive	inactive	inactive	38% (active)	–	–	–
CCOC(=O)c1c(NC(=O)C(C)Sc2nnc(C)c(=O)[nH]2)sc2c1CCCC2 (stereo unspecified)	inactive	inactive	inactive	inactive	77% (active)	87% (active)	inactive	inactive	inactive	inactive	inactive	inactive	–	inactive	inactive	inactive	28.1% (active)	–	–	–
Cc1[nH]c2ccc(C(=O)OC(C)C(=O)N(C)c3ccccc3)cc2c1C (stereo unspecified)	inactive	inactive	inactive	inactive	–	–	inactive	inactive	inactive	inactive	inactive	inactive	inactive	inactive	inactive	inactive	–	inactive	inactive	–
CCOc1ccccc1CN1CCC(n2nccc2NC(=O)CCc2ccccc2)CC1	inactive	inactive	inactive	inactive	97% (active)	69% (active)	inactive	inactive	inactive	inactive	inactive	inactive	inactive	inactive	inactive	inactive	–	–	–	–
CC12CC3(C)CC(C)(C1)CC(NC(=O)N1CCCC1)(C2)C3	inactive	inactive	inactive	inactive	76% (active)	–	inactive	inactive	inactive	inactive	inactive	inactive	inactive	inactive	inactive	inactive	–	–	inactive	–
CCCCn1c(NCCO)nc2ccccc21	inactive	inactive	inactive	inactive	92% (active)	66% (active)	inactive	inactive	inactive	inactive	inactive	inactive	–	inactive	inactive	inactive	29.5% (active)	–	–	–
COC(=O)CSc1nnc2n(-c3ccc(OC)cc3)c(=O)c3c4c(sc3n12)CCCCC4	inactive	inactive	inactive	inactive	95% (active)	–	inactive	inactive	inactive	inactive	inactive	inactive	–	inactive	inactive	inactive	23% (active)	–	inactive	–
NC(=NC1CCCCC1)c1ccc(Cl)cc1	inactive	inactive	inactive	inactive	97% (active)	66% (active)	inactive	inactive	inactive	inactive	inactive	inactive	–	inactive	inactive	inactive	22.8% (active)	–	–	–
COc1ccc2nc(NCc3ccccc3)[nH]c2c1	inactive	inactive	inactive	inactive	94% (active)	50% (active)	inactive	inactive	inactive	inactive	inactive	inactive	–	inactive	inactive	inactive	23.6% (active)	–	–	–
COc1cc(CNC2CCCC2)cc(Cl)c1OCc1ccc(F)cc1	inactive	inactive	inactive	inactive	82% (active)	–	inactive	inactive	inactive	inactive	inactive	inactive	–	inactive	inactive	inactive	37.5% (active)	–	inactive	–
CC(=O)OCCCN1C(=O)c2cccc3cc(Br)cc(c23)C1=O	inactive	inactive	inactive	inactive	96% (active)	55% (active)	inactive	inactive	inactive	inactive	inactive	inactive	–	inactive	inactive	inactive	14.5% (active)	–	–	–
O=S(=O)(c1ccccc1)N1CCN(C/C=C/c2ccccc2)CC1	inactive	inactive	inactive	inactive	93% (active)	–	inactive	inactive	inactive	inactive	inactive	inactive	inactive	inactive	inactive	inactive	–	–	inactive	–
Clc1ccc(C[n+]2cc(-c3ccccc3)n3c2CCC3)cc1Cl	inactive	inactive	inactive	inactive	93% (active)	60% (active)	inactive	inactive	inactive	inactive	inactive	inactive	–	inactive	inactive	inactive	25.4% (active)	–	–	–
CCCCc1nc2ccccc2c(N)c1CCC (tested in a mixture with another compound)	inactive	inactive	inactive	inactive	96% (active)	69% (active)	inactive	inactive	–	inactive	inactive	inactive	–	inactive	inactive	inactive	32.6% (active)	–	–	18% (active)
Cn1c(-c2ccccc2)cnc1NCc1ccccc1	inactive	inactive	inactive	inactive	86% (active)	44% (active)	inactive	inactive	inactive	inactive	inactive	inactive	–	inactive	inactive	inactive	38.6% (active)	–	–	–
